For this test, the target named is USP44. Description: pooled miR-30 sensor sort-seq; sequence = guide strand. To be noted: shRNA.
With TTTGATATACTACTGTATCTGT, the sensor-assay potency score (higher = more potent) worked out at 0.327. For the sequence TATCTTTTGCTGGTGATGCTGG, the sensor-assay potency score (higher = more potent) was -0.299. With TTGCACAAGTTCATCATCCGAG the figure was 0.487; with TATAAAACAAGATATAAGCTTG, -0.0233. Regarding TACAACATTCAGAACTTGTTTG, the sensor-assay potency score (higher = more potent) was -0.39.

As to TTGCAGTGTACCCAGAACCCTC, the sensor-assay potency score (higher = more potent) is -1.01. In the case of TACGCTTTGAGTTACACTGGTC it was 0.148.

Sequence TTGCAGTCCACACAGTGCCATT gave a sensor-assay potency score (higher = more potent) of -1.55. The sequence TAACTTGATACTCCAATTCCTG gave a sensor-assay potency score (higher = more potent) of -1.33. For TATCATTCAGAACATAATCATC, the sensor-assay potency score (higher = more potent) was -1.41. With TTGATCTTCACTTTGAAGCAGA the figure was -0.107. In turn, TTGATTTGTTGTCACATGCAAG had a sensor-assay potency score (higher = more potent) of -1.1.
Note: reference of the scale not given here.
